Pf growth 48h: P. falciparum growth inhibition at 48 hours (one generation); 5.9% of 310,000 active; P. falciparum luciferase growth in erythrocytes, 48 h; Potency, µM (series often up to 28.7 µM), usual class: inhibitors
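Firefly luciferase activity from engineered P. falciparum reports growth; inhibitors lower the luminescent signal. Cultures contained 2% hematocrit erythrocytes at 0.1% final parasitemia.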
Shiga inhibitor: blocks Shiga toxin action in Vero cells | 9.2% of 290,000 active | Vero cells, Shiga toxin protein synthesis inhibition reporter | inhibition, % at 38.7 µM; in the data active = inhibition mostly above about 28%, no sharp cut-off; inactive = mostly below about 43%
Pf growth 96h: inhibits malaria parasite growth, 96 h; 6.9% of 320,000 active; P. falciparum luciferase reporter growth, 96 h; Potency, µM (doses to about 28.7 µM), most hits filed as inhibitors
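96 h incubation, 37 C, 5% CO2, of luciferase-reporter P. falciparum-infected RBCs (2% hematocrit, 0.05% parasitemia final) with test compounds; endpoint luminescence.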
Cycloheximide cs: affects cycloheximide protein synthesis inhibition readout, counter-screen; cell reporter, cycloheximide protein synthesis inhibition counterscreen; max response, %; 12% of 300,000 active; in the data active = max response mostly above about 13%, no sharp cut-off; inactive = mostly below about 14%; note: read at 38.3 µM for the half of the compounds with a filed dose
LmPK inhibitor: blocks Leishmania mexicana pyruvate kinase activity. AID 1721. 0.37% of 290,000 active. purified LmPK, Kinase-Glo ATP luminescence, 1 h. Potency, µM (top dose mostly 57.5 µM), most hits filed as inhibitors
Target sequence (Q27686 whole entry, looked up): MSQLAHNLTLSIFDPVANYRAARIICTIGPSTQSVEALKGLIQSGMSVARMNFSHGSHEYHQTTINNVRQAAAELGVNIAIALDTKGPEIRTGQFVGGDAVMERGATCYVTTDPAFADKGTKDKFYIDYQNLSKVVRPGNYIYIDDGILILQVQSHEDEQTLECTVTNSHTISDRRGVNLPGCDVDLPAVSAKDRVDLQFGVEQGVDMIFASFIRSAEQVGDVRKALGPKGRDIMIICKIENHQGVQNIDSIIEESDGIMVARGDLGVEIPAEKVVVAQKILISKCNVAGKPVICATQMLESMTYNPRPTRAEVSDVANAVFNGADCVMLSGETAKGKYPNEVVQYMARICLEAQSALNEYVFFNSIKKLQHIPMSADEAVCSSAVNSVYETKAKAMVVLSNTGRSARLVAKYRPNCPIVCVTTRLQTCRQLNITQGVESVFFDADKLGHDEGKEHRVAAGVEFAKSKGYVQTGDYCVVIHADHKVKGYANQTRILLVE
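ATP generated from ADP (0.1 mM) and PEP (0.5 mM) by 0.1 nM LmPK over 1 h at room temperature (pH 7.2 imidazole buffer) was detected by coupled luciferase luminescence. Values were normalized to uninhibited and no-enzyme wells.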
Each line names hits and unclear results; the compound was inactive in the other large screens. Compounds with a hit are over-represented: about 22% of the library has one in this group of screens. Unless noted, calls come from the whole dose curve; as a rule, active = well fitted inhibition curve with a large enough effect; inconclusive = small, poorly fitted or top-dose-only effect, or another doubt; inactive = no such curve, though single readings can be large or run the other way.

COc1ccc(O)c(-c2cc(-c3ccccc3[N+](=O)[O-])[nH]n2)c1	Cycloheximide cs 25
COCCNC(=O)/C(C#N)=C/c1ccc(OC(=O)c2cccs2)c(OC)c1	none
Cc1cc(C)n(Cc2ccc(NC(=O)c3c([N+](=O)[O-])c(C)nn3C)cc2)n1	none (no result: Pf growth 96h)
Cc1ccc2nc(N3CCN(c4ccccc4F)CC3)c(C=O)c(=O)n2c1	none
CCN(CC)S(=O)(=O)c1ccc(N2CCOCC2)c(NS(=O)(=O)c2ccc(C)cc2)c1	Pf growth 48h inconclusive, Pf growth 96h 5.9µM
Cc1ccc(-c2cn3cccc(C)c3n2)cc1	Shiga inhibitor 51, Pf growth 96h inconclusive, Cycloheximide cs 33, LmPK inhibitor 25µM
Cc1[nH]n(-c2ncc(-c3ccccc3)s2)c(=O)c1C(c1ccc(Cl)cc1)C(C#N)C#N (stereo not drawn)	Pf growth 96h inconclusive, Cycloheximide cs 11
Cc1ccc(S(=O)(=O)Nc2cc3c4c(c2)CCN4C(=O)CC3)cc1	none (no result: Shiga inhibitor, Cycloheximide cs, LmPK inhibitor)
Cc1ccc2c(c1)C(c1ccccc1)N(C(=O)c1cccc([N+](=O)[O-])c1)CC(=O)N2 (stereo not drawn)	Pf growth 48h inconclusive
O=C(COC(=O)c1ccc(CSc2ccc(Cl)cc2)cc1)Nc1ccccc1	none
Cc1ccc(C(=O)O/N=C(\N)c2ccccn2)cc1	Pf growth 48h inconclusive, LmPK inhibitor 14µM
Oc1ccc2ccccc2c1CN1CCCC1	Pf growth 48h 13µM
COc1ccc(OC)c(-c2csc(N(Cc3ccco3)C(=O)c3cccs3)n2)c1	Pf growth 48h 9.3µM, Pf growth 96h inconclusive
CCCC(C)NC(=O)C1CC(=O)N(CCc2ccc(F)cc2)C1 (stereo not drawn)	Pf growth 96h 0.93µM
CN(CC(=O)N1CCN(Cc2ccccc2)CC1)S(=O)(=O)c1cccc2nsnc12	Pf growth 96h 4.1µM
COc1ccc(NC(=O)c2ccc(-n3cccn3)c([N+](=O)[O-])c2)cc1	none
CC1=CC(=C(c2ccc(N)cc2)c2ccc(N)cc2)C=CC1=N	Pf growth 48h 2.39µM, Pf growth 96h 1.07µM (no result: Shiga inhibitor, Cycloheximide cs, LmPK inhibitor)
Cc1ccc(S(=O)(=O)N2CCCCC2)cc1NC(=O)c1ccc2ccccc2n1	Shiga inhibitor 47, Cycloheximide cs 46
Cc1ccc(NC(=O)CSc2nnc(-c3ccc(S(=O)(=O)N4CCCC4)cc3)o2)cc1C	Pf growth 48h inconclusive
O=C(NC(=S)Nc1ccc(Cc2ccncc2)cc1)c1ccccc1Cl	none
Cc1cccc(OCc2nnc(SCC(=O)N3CCCC3)o2)c1	none
Cc1cc(-c2n[nH]c(=S)n2Cc2ccco2)nn1C	LmPK inhibitor inconclusive
O=S(=O)(Nc1nc2ccccc2nc1Nc1cccc(S(=O)(=O)N2CCCCC2)c1)c1ccccc1	Pf growth 48h 8.3µM, Pf growth 96h 2.1µM
C=CCn1cc(C(=O)OCC)c(=O)c2cc(F)c(F)cc21	none
COc1ccc(C(=O)NNC2=Nc3cccc4cccc2c34)cc1	Pf growth 48h inconclusive
Cc1ccc(C)c(-c2nnc(NC(=O)Cc3ccccc3)o2)c1	Pf growth 96h inconclusive
O=C(CCOc1ccccc1)Nc1ccnn1C1CCN(Cc2ccc(O)cc2)CC1	Pf growth 48h 9.28µM
CNC(=O)C1CCN(S(=O)(=O)c2c(C)noc2/C=C/c2ccccc2F)CC1	Pf growth 48h inconclusive
N#C/C(=C\c1c(N2CCOCC2)nc2ccccn2c1=O)S(=O)(=O)c1ccccc1	none
COc1ccc(/C=C2\SC(=S)N(CCCC(=O)Nc3ccccc3C(=O)O)C2=O)cc1OC	Pf growth 48h inconclusive
COc1ccc(C(=O)N2CCCC(C(=O)O)C2)c2ccccc12 (stereo not drawn)	none
Cc1noc(C)c1S(=O)(=O)N(Cc1ccccc1)C(C)C	Pf growth 48h inconclusive
COc1ccc(N2CCC(CNC(=S)Nc3c(C)cc(C)cc3C)C2)cc1 (stereo not drawn)	Pf growth 48h 11.7µM, Pf growth 96h inconclusive
COc1ccc(-c2nnn(Cc3ccccc3F)n2)cc1	Shiga inhibitor 96, Cycloheximide cs 49
Cc1cc(Cl)c2oc(C(=O)N(C)Cc3cc(C)[nH]n3)c(C)c2c1	none
Cc1ccc(OCC(=O)Nc2ccc(-c3nc4ccc(C)cc4o3)cc2)cc1	Shiga inhibitor 80, Cycloheximide cs 34 (no result: Pf growth 48h, Pf growth 96h, LmPK inhibitor)
CCc1ccc2oc(-c3cc(N)cc(C)c3O)nc2c1	Shiga inhibitor 80, Cycloheximide cs 36

Screens (PubChem)
